Data on 25 compounds can be found in the supplement of paper PMC9897528.

Values without a mark were called inactive.
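Note: conidia screened in RPMI 1640 medium under 5% CO2, growth read by spectrophotometer, medium with 0.5% DMSO serving as the untreated reference.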

This experiment deals with Scedosporium aurantiacum CBS 136046. In words: growth inhibition relative to DMSO control (OD600); higher = more antifungal activity, active = 80 or more; extreme values may be limits of the assay. The following applies: 5 µM; 72 h; 37 °C.
`O=S(=O)(Nc1ccc(-n2cccc2)cc1)c1ccc(Cl)c(Cl)c1`: the growth inhibition is 41.8%.

`O[C@@](Cn1cnnn1)(c1ccc(F)cc1F)C(F)(F)c1ccc(-c2ccc(OCC(F)(F)F)cc2)cn1`: the growth inhibition was 47.1%. For the compound `O=C1c2cccc3cccc(c23)C(=O)N1CC1CO1` (stereo not given), the growth inhibition was 19.8%. Turning to `CC(C)Cn1c(=O)n(C)c(=O)c2c(-c3cncn3C)n(Cc3cccc4ccccc34)nc21`, the growth inhibition was 29%. `CN1c2ccc(Cl)cc2N(c2ccccc2)C(=O)c2cn(Cc3ccc(CN4CCOCC4)cc3)nc21`: the growth inhibition was 17.1%.

Turning to `CCOc1noc2cc(OCCC3CCN(c4ccc(C)nn4)CC3)ccc12`, the growth inhibition was 37.3%. With `C[C@@H](O)[C@H](N)C(=O)NS(=O)(=O)c1cccc(-c2ccc3[nH]ncc3c2)c1` the figure was 21%; with `COc1ccc(OCc2ccc(COc3c(Cl)cccc3Cl)cc2)c(Cl)c1`, 21.7%. To `O=c1cc(Nc2ccc3ccccc3c2)[nH]c(=O)[nH]1` belongs 0.738%; to `Cc1cccc(C)c1C(=O)Nc1nc(-c2ccccn2)cc2ccccc12`, 26.2%. On to `CN(C/C=C/C#CC(C)(C)C)Cc1cccc2ccccc12`, for which the growth inhibition is 23.6%. With `C=C(C)[C@@H]1CC[C@]2(C(=O)O)CC[C@]3(C)[C@H](CC[C@@H]4[C@@]5(C)CC[C@H](O)C(C)(C)[C@@H]5CC[C@]43C)[C@@H]12` the figure was 1.06%.

On to `CC(C)(C)NC(=O)N[C@H](C(=O)N1C[C@H]2[C@@H]([C@H]1C(=O)NC(CC1CCC1)C(=O)C(N)=O)C2(C)C)C(C)(C)C` (stereo not given in full), for which the growth inhibition was 10.8%. As for `O=C(O)C[C@H]1CC[C@H](c2ccc(-c3ccc(Nc4ccc(C(F)(F)F)nc4)cn3)cc2)CC1`, the growth inhibition was 12.5%. With `N=c1n(CCN2CCCCC2)c2ccccc2n1CC(O)COc1ccc(Cl)cc1Cl` (stereo not given), the growth inhibition is 25.3%. On to `CCc1cc(O)c(Oc2ccc(C(N)=O)cc2F)cc1F`, for which the growth inhibition was 29.4%. To `O=C(NCc1ccccc1Cl)c1cnc2ccccc2n1` belongs 10.6%. For the compound `Oc1ccc2[nH]c(-c3ccccc3)nc2c1`, the growth inhibition was 26.7%. Consider `COc1ccc(C[C@@H](C)[C@@H](C)Cc2ccc(OC)c(OC)c2)cc1OC`, for which the growth inhibition was 8.67%. With `NC(=O)[C@@H]1CC[C@@H]2CN1C(=O)N2OS(=O)(=O)O` the figure was 0%. With `C[C@@H](c1nc(-c2ccc(C#N)cc2)cs1)[C@](O)(Cn1cncn1)c1ccc(F)cc1F`, the growth inhibition was 60.6%. On to `CC(C)(C)OC(=O)NCc1ccc(C(=O)N[C@H]2CCOC2=O)cc1`, for which the growth inhibition is 15.3%.

`CCOC(=O)/C=C/[C@H](C[C@@H]1CCNC1=O)NC(=O)[C@@H](CC(=O)[C@@H](NC(=O)c1cc(C)on1)C(C)C)Cc1ccc(F)cc1`: the growth inhibition was 1.27%. As for `FC(F)(F)Oc1ccc(Nc2ccc3cccc(Cl)c3n2)cc1`, the growth inhibition is 25.3%.

As to `NC[C@H]1OB(O)c2c(OCCCO)cccc21`, the growth inhibition is 34.1%.
